From PubChem
Pf growth 96h: Primary qHTS for delayed death inhibitors of the malarial parasite plastid, 96 hour incubation; Potency, µM (highest dose often 28.7 µM), usual class: inhibitors; AID 504834, 2011; 320,000 compounds, 6.9% hits; P. falciparum luciferase reporter growth, 96 h
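Readout is luminescence from an integrated firefly luciferase in P. falciparum. Red cells, 2% hematocrit and 0.05% parasitemia final, were cultured with compound through two parasite generations (96 hours) at 37 C, 5% CO2.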
NS1 inh: qHTS Assay for Inhibitors of Influenza NS1 Protein Function | Potency, µM (series often up to 46.1 µM) | 270,000 compounds, 0.4% hits | AID 2326, 2010; calls by dose curve; also: actives are rising curves; nearly all actives have a fitted effect of over 50% in size
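Recovery from NS1-induced slow growth read by OD600 in budding yeast switched to galactose assay medium (pH 6.0, -URA) at 1:100 dilution. Compound 23 nl per well; the matching strain lacking NS1 serves as control.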
SARS PLP yeast: qHTS of Yeast-based Assay for SARS-CoV PLP; S. cerevisiae expressing SARS-CoV PLpro, growth rescue; Potency, µM (series often up to 32.9 µM), hits mostly activators; 330,000 compounds, 0.19% hits; AID 485353, 2010; calls by dose curve; also: nearly all actives have a fitted effect of over 55% in size
Pf growth 48h: Primary qHTS for delayed death inhibitors of the malarial parasite plastid, 48 hour incubation | P. falciparum luciferase growth in erythrocytes, 48 h | Potency, µM (doses to about 28.7 µM), usual class: inhibitors | 310,000 compounds, 5.9% hits | AID 504832, 2011
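Growth was read as firefly luciferase luminescence after a 48 h, 37 C, 5% CO2 exposure of compounds to reporter-bearing P. falciparum cultures (0.1% parasitemia, 2% hematocrit final) in Albumax-supplemented RPMI 1640.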
Of the large screens only hits and unclear results are named; the others gave an inactive call. Compounds with a hit are over-represented: about 10% of the library has one in this group of screens. Unless noted, calls follow the shape of the dose curve; as a rule, active = well fitted inhibition curve with a large enough effect; inconclusive = small, poorly fitted or top-dose-only effect, or another doubt; inactive = no such curve, though single readings can be large or run the other way.

COc1cccc(N2C(=O)Nc3ccc(Br)cc3C2(O)C(=O)NCCN(C)C)c1 (stereo not drawn)	none
O=C(CNCc1ccc(Cl)cc1)Nc1ccc(C(=O)N2CCCCCC2)cc1	none
CCCN1CCN(C(=O)C(NC(=O)c2ccco2)C(C)C)CC1 (stereo not drawn)	none
CSc1nnc2n(C)c3c(c(=O)n12)C1(CCCC1)Cc1ccccc1-3	Pf growth 96h 10.4µM, NS1 inh inconclusive, SARS PLP yeast inconclusive, Pf growth 48h inconclusive
CCOC(=O)N1CCN(C(=O)c2ccc3nc4ccsc4c(=O)n3c2)CC1	Pf growth 96h 8.3µM
CCN(CC)CCNC(=O)c1ccc(NC(=O)Nc2cccc3ccccc23)cc1	Pf growth 96h 9.3µM, Pf growth 48h 13µM
Cc1ccc(S(=O)(=O)N2CCC(c3nc4c(nnn4Cc4ccccc4)c(=O)[nH]3)CC2)cc1	Pf growth 48h 12µM
CN(Cc1ccccc1)S(=O)(=O)c1ccc(Cl)c(C(=O)OCC(=O)NC2CCS(=O)(=O)C2)c1 (stereo not drawn)	none (no result: Pf growth 96h, NS1 inh, Pf growth 48h)
OC(c1ccccc1)c1nccc2ccccc12 (stereo not drawn)	none (no result: NS1 inh)
COc1ccc(N2C(=O)C(C)(C)C2c2c(O)ccc3ccccc23)cc1 (stereo not drawn)	Pf growth 48h 8.28µM
CCN1CCN(c2ccc(S(=O)(=O)N3CCCCC3)cc2NC(=O)COc2ccc(F)cc2Cl)CC1	Pf growth 96h inconclusive, Pf growth 48h 7.38µM
Cc1ccccc1C(=O)NCCCNC(=O)c1ccccn1	none
O=C(c1ccccn1)N1CCCC(N2CCN(c3ccccc3)CC2)C1 (stereo not drawn)	Pf growth 96h inconclusive
O=c1[nH]c(C2CCN(S(=O)(=O)/C=C/c3ccccc3)CC2)nc2c1nnn2Cc1ccccc1	Pf growth 48h 4.7µM
COc1ccccc1NC(=O)NNC(=O)CCN1CCOCC1	Pf growth 48h inconclusive
CCC(C)Sc1ccc(-c2nc3ccccn3c2NCc2ccccc2)cc1OC (stereo not drawn)	none (no result: Pf growth 96h, NS1 inh, Pf growth 48h)
COc1cc(OC)cc(C(=O)NCC2CCCN(Cc3ccc(SC)cc3)C2)c1 (stereo not drawn)	Pf growth 96h inconclusive
C=CCSc1nc2sc3c(c2c(=O)[nH]1)CC(C)(CC)OC3 (stereo not drawn)	none
Cc1cccc(NC(=S)Nc2ccccn2)c1	none
COc1cc(OC)c2c(-c3ccccc3)cc(=O)oc2c1C(CCN1CCCC1)c1ccc2c(c1)OCO2 (stereo not drawn)	Pf growth 96h 8.28µM, Pf growth 48h inconclusive
COc1ccc(N2CCN(Cc3cc(=O)oc4c3ccc3ccccc34)CC2)cc1	Pf growth 96h 12µM
COC(=O)CN1C(=O)Nc2ccc(Br)cc2C1c1ccccc1Cl (stereo not drawn)	none (no result: Pf growth 96h, Pf growth 48h)
COc1cccc(C(c2nnnn2Cc2ccco2)N2CCN(c3cccc(C)c3C)CC2)c1OC (stereo not drawn)	Pf growth 48h 9.28µM
Cc1[nH]c2ccc(C(=O)OCCN(C)C)cc2c1C	Pf growth 96h 4.7µM
Cc1ccc(NC(=S)Nc2ccccn2)c(C)c1	Pf growth 96h inconclusive
CCCN(CCC)[C@@H]1CCc2cccc(O)c2C1	Pf growth 96h 4.1µM, Pf growth 48h 5.2µM
COc1ccc(-c2nc3ccccn3c2NC2CCCCC2)cc1SC1CCCCC1	Pf growth 96h inconclusive, Pf growth 48h 12µM (no result: NS1 inh)
COC(=O)CSc1nc(C2CC2)cc(C(F)(F)F)c1C#N	none (no result: Pf growth 96h)
Cc1ccc(Oc2ccc(-c3nc(N)nc(N)n3)cc2)cc1C	none (no result: Pf growth 48h)
O=c1oc2ccccc2n1Cc1ccccc1Cl	Pf growth 96h 4.65µM
O=C(c1ccccc1)c1ccc(OCC(O)CNC2CCCc3ccccc32)cc1 (stereo not drawn)	Pf growth 96h 10.4µM, Pf growth 48h inconclusive
CC(C)CCNc1nc(-c2ccco2)c2c(c1C#N)CCCC2	Pf growth 96h 13µM (no result: Pf growth 48h)
COc1ccc(CSc2ccc(-c3nc4ccccn4c3NCc3ccccc3)cc2OC)cc1	Pf growth 96h inconclusive, Pf growth 48h 10µM (no result: NS1 inh)
CCCn1c(N)c(C(=O)COC(=O)CNC(=O)c2ccccc2OCC)c(=O)[nH]c1=O	Pf growth 96h inconclusive (no result: NS1 inh)
COc1ccccc1C(=O)Nc1ccccc1C(=O)NC1CCCCC1	none
CCN(CC)CCNC(=O)c1ccc(NC(=O)c2ccc(Cl)c(S(=O)(=O)Nc3ccccc3OC)c2)cc1	Pf growth 96h 2.3µM, Pf growth 48h inconclusive
Cc1ccc2c(c1)N(CC(=O)c1cccc(Cl)c1)C(=O)C(C)O2 (stereo not drawn)	Pf growth 96h 4.1µM, Pf growth 48h inconclusive
